Measured values: PubChem BioAssay (NCATS)
Records with an inconclusive call do not appear. The source made the active and inactive calls. Calls come from the whole dose curve; as a rule, active = well fitted curve in the direction sought with a large enough effect; inconclusive = small, poorly fitted or top-dose-only effect, or another doubt; inactive = no such curve, though single readings can be large; an effect the other way counts as inactive or inconclusive.

Key:
[1] = Primary redox qHTS assay for identification of artifact compounds. (AID 1845223)
In short: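 Amplex Red (25 uM) and HRP (250 mU/mL) in HBSS, with compounds for 15 min, then 250 uM DTT for 30 min, room temperature, dark. Fluorescence 525/598 nm read; normalized to DMSO and 10 uM DA3003; Hill fit.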

[2] = Quantitative High-Throughput drug screen in 47 multiple myeloma cell lines against the NCATS MIPE library collection: Delta47_JCRB cell viability assay (AID 1918925; note: nearly all actives have a fitted effect of over 45% in size; note: potency is the fitted concentration of half-maximal effect)
In short: (§1)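 Approved and investigational drugs from MIPE 4.0 were added by pin tool to 500 cells per well. After 48 hours at 37C, ATP-based CellTiter-Glo luminescence indicated remaining viability.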

[3] = Quantitative High-Throughput drug screen in 47 multiple myeloma cell lines against the NCATS MIPE library collection: EJM_DSMZ cell viability assay (AID 1918926; note: nearly all actives have a fitted effect of over 30% in size; note: potency is the fitted concentration of half-maximal effect)
In short: as §1

[4] = Quantitative High-Throughput drug screen in 47 multiple myeloma cell lines against the NCATS MIPE library collection: KMM1_JCRB cell viability assay (AID 1918960); note: nearly all actives have a fitted effect of over 30% in size; note: potency is the fitted concentration of half-maximal effect
In short: (§2)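 Here, 48 h treatment with MIPE 4.0 agents at 37 °C preceded an ATP luminescence read. Plating density was 500 cells per well.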

[5] = Quantitative High-Throughput drug screen in 47 multiple myeloma cell lines against the NCATS MIPE library collection: FR4_PLB cell viability assay (AID 1918924; note: nearly all actives have a fitted effect of over 35% in size; note: potency is the fitted concentration of half-maximal effect)
In short: (§3)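 CellTiter-Glo luminescence (ATP) after 48 h compound exposure, 37C/5% CO2; 500 cells/well; MIPE 4.0 approved/investigational drugs pinned in; DMSO = 100%, media only = 0% viability.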

[6] = Quantitative High-Throughput drug screen in 47 multiple myeloma cell lines against the NCATS MIPE library collection: AMO1_DSMZ cell viability assay (AID 1918927; note: nearly all actives have a fitted effect of over 30% in size; note: potency is the fitted concentration of half-maximal effect)
In short: as §1

[7] = Quantitative High-Throughput drug screen in 47 multiple myeloma cell lines against the NCATS MIPE library collection: Karpas417_ECACC cell viability assay (AID 1918961); settings: Karpas417 myeloma viability, CellTiter-Glo ATP luminescence, 48 h; viability (% of DMSO): at 45.8 µM (top of the series); note: potency is the fitted concentration of half-maximal effect
In short: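 Myeloma cells (500 per well) were exposed to MIPE 4.0 compounds by pin transfer and incubated 48 hours at 37C, 5% CO2. Viability was read as ATP by CellTiter-Glo luminescence, normalised to DMSO (100%) and media-only (0%) wells.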

[8] = Quantitative High-Throughput drug screen in 47 multiple myeloma cell lines against the NCATS MIPE library collection: ARD_JJKsccE7 cell viability assay (AID 1918929; note: potency is the fitted concentration of half-maximal effect)
In short: as §1

[9] = Quantitative High-Throughput drug screen in 47 multiple myeloma cell lines against the NCATS MIPE library collection: Karpas620_DSMZ cell viability assay (AID 1918959); note: nearly all actives have a fitted effect of over 30% in size; note: potency is the fitted concentration of half-maximal effect
In short: as §3

[10] = Quantitative High-Throughput drug screen in 47 multiple myeloma cell lines against the NCATS MIPE library collection: ARP1_JJKsccF8 cell viability assay (AID 1918928; note: nearly all actives have a fitted effect of over 40% in size; note: potency is the fitted concentration of half-maximal effect)
In short: as §2

Measured: Potency

Cn1c(N2CCCCS2(=O)=O)nc(C(=O)NCc2ccc(F)cc2)c(O)c1=O
inactive: [1] | [2] | [3] | [4]

COc1ncc(-c2ccc3nccc(-c4ccnnc4)c3c2)cc1NS(=O)(=O)c1ccc(F)cc1F
inactive: [1] | [7]
active: [5] 0.0132 µM | [6] 0.0469 µM

CS(=O)c1ccc(-c2nc(-c3ccc(F)cc3)c(-c3ccncc3)[nH]2)cc1 (stereo unspecified)
active: [2] 13.6 µM | [3] 10.8 µM | [6] 30.3 µM | [8] 42.9 µM | [9] 34 µM | [4] 34 µM | [7] 3.82 µM
inactive: [1]

O=C(NC1CCOCC1)c1ccc(-c2cc(-c3cn[nH]c3-c3ccccn3)ccn2)cc1
active: [8] 0.0296 µM
inactive: [1] | [5] | [3] | [9]

CC1(C)S[C@H]2[C@H](NC(=O)[C@@H](N)c3ccc(O)cc3)C(=O)N2[C@@H]1C(=O)O
inactive: [5] | [2] | [3]
active: [6] 2.35 µM | [10] 20.9 µM | [8] 4.69 µM | [9] 14.8 µM | [4] 2.09 µM | [7] 1.66 µM

CC(C)(C)Cn1c(N)nc2ccc(-c3[nH]c(C(C)(C)C)nc3-c3ccc(F)cc3)nc21
inactive: [1] | [9] | [4]

CCn1c(C(=O)N(C2CC2)C2CC2)cc2c3c(ncn3C)c(Nc3cc(C)n(C)n3)nc21
inactive: [1] | [6] | [9]

NS(=O)(=O)c1ccc(NC2=CC(=O)c3ccccc3C2=O)cc1
inactive: [3]
active: [5] 2.96 µM | [2] 18.7 µM | [6] 0.59 µM | [10] 2.64 µM | [8] 2.64 µM | [9] 1.66 µM

CC1(C)CCC2=C(O1)c1ccccc1C(=O)C2=O
active: [5] 20.9 µM | [2] 16.6 µM | [3] 20.9 µM | [6] 4.69 µM | [10] 18.7 µM | [9] 2.96 µM
inactive: [8]

CN(C[C@@H]1COCCO1)S(=O)(=O)Nc1ccc2ccc3ncc(-c4cnn(C)c4)cc3c(=O)c2c1
active: [5] 13.2 µM | [3] 2.96 µM | [4] 1.48 µM
inactive: [1]

c1ccc2c(Cc3c[nH]c4ccccc34)c[nH]c2c1
inactive: [8]
active: [5] 20.9 µM | [2] 0.935 µM | [3] 1.48 µM | [6] 8.33 µM | [10] 20.9 µM | [9] 9.35 µM

CC=CC(=O)N(CC)c1ccccc1C
active: [10] 5.26 µM
not listed: [1] | [7]
inactive: all other assays above

CC(C)(C)COc1ccc(-n2cc(C(=O)O)cn2)cc1C#N
not listed: [1] | [7]
inactive: all other assays above

CCS(=O)(=O)N1CC(CC#N)(n2cc(-c3ncnc4[nH]ccc34)cn2)C1
active: [5] 16.6 µM | [6] 3.72 µM | [7] 0.105 µM
inactive: [1] | [8] | [4]

NC(=O)c1cccc(-c2cc(Nc3ccc(OC(F)(F)F)cc3)ncn2)c1
active: [2] 18.7 µM | [6] 18.7 µM | [8] 14.8 µM | [9] 26.4 µM | [4] 14.8 µM
inactive: [1]

CCOc1ccc(Nc2nc(-c3c(C)nc4ccccn34)cs2)cc1
active: [6] 0.001 µM | [8] 0.001 µM | [9] 0.0015 µM | [4] 0.001 µM
inactive: [1]

CCc1ccc(OCc2ccccc2C(=O)Nc2ccc3nc(C)cc(N)c3c2)cc1
active: [5] 8.33 µM | [2] 1.18 µM | [3] 7.43 µM | [6] 3.32 µM | [10] 7.43 µM | [8] 2.64 µM | [9] 1.05 µM | [4] 2.64 µM | [7] 1.87 µM

O=C(O)c1ccccc1C(=O)Nc1ccc(-c2ccccc2)cc1
inactive: [1] | [5] | [6] | [8] | [9] | [4]

CCNc1cc(NC2CCC(O)CC2)nc(Nc2ccc3c(ccn3Cc3ccccc3)c2)n1 (stereo unspecified)
active: [5] 26.4 µM | [2] 18.7 µM | [3] 18.7 µM

COc1ccc2cc(-c3nc(-c4ccc(S(C)=O)cc4)[nH]c3-c3ccncc3)ccc2c1 (stereo unspecified)
active: [2] 16.6 µM | [9] 18.7 µM | [4] 23.5 µM
inactive: [1]

COc1ccc(Cc2nccc3cc(OC)c(OC)cc23)cc1OC
inactive: [5]

O=C(Nc1cccc(Br)c1)c1cccc(S(=O)(=O)N2CCCCCC2)c1
active: [2] 18.7 µM | [8] 16.6 µM | [9] 20.9 µM | [4] 16.6 µM
inactive: [1]

CC(C)n1nc(-c2ccc3oc(N)nc3c2)c2c(N)ncnc21
active: [2] 0.0059 µM | [9] 1.18 µM
inactive: [1]

CO[C@H]1C=CO[C@@]2(C)Oc3c(C)c(O)c4c(O)c(c5c(c4c3C2=O)NC2(CCN(CC(C)C)CC2)N=5)=NC(=O)C(C)=CC=C[C@H](C)[C@H](O)[C@@H](C)[C@@H](O)[C@@H](C)[C@H](OC(C)=O)[C@H]1C
inactive: [1] | [2] | [4]

CO[C@H]1C=CC=C(C)C(=O)NC2=CC(=O)C(NCCN(C)C)=C(C[C@@H](C)C[C@H](OC)[C@@H](O)[C@@H](C)C=C(C)[C@@H]1OC(N)=O)C2=O
active: [5] 0.166 µM | [2] 0.0469 µM | [3] 1.48 µM | [6] 0.0469 µM | [10] 0.0118 µM | [8] 0.001 µM | [9] 0.296 µM | [4] 0.0526 µM

N[C@H](CSC(c1ccccc1)(c1ccccc1)c1ccccc1)C(=O)O
active: [5] 5.26 µM | [2] 7.43 µM | [3] 18.7 µM | [6] 23.5 µM

CC(C)C(=O)Nc1ncc(-c2cc(C(F)F)nn2-c2c(Cl)cccc2Cl)s1
inactive: [1]
active: [2] 26.4 µM | [6] 8.33 µM | [8] 20.9 µM | [4] 16.6 µM

CS(=O)(=O)N(Cc1ccco1)CC(O)Cn1c2ccccc2c2ccccc21 (stereo unspecified)
inactive: [1] | [5] | [10] | [9]

CC(=O)N(C)C1(c2ccccc2)CCN(CCC[C@]2(c3ccc(Cl)c(Cl)c3)CCCN(C(=O)c3ccccc3)C2)CC1
inactive: [1]
active: [2] 10.5 µM | [3] 20.9 µM | [6] 10.5 µM | [8] 20.9 µM | [9] 16.6 µM | [4] 14.8 µM

COC[C@@H](c1ccc(C(F)(F)F)cc1)N1CCN(C2(C)CCN(C(=O)c3c(C)ncnc3C)CC2)C[C@H]1C
active: [2] 23.5 µM | [6] 16.6 µM
inactive: [5] | [3] | [10]

CC(C)C(=O)Oc1ccc(CO)cc1[C@H](CCN(C(C)C)C(C)C)c1ccccc1
not listed: [2] | [5]
inactive: all other assays above

CN[C@@H](C)C(=O)N[C@H]1CN(C(=O)CC(C)C)CC[C@H]2CC[C@@H](C(=O)NC(c3ccccc3)c3ccccc3)N2C1=O
inactive: [1]
active: [3] 16.6 µM | [6] 2.96 µM | [8] 7.43 µM | [9] 1.18 µM

Cc1ccc(Nc2cc(-c3cccc(N4C(=O)c5ccccc5C4=O)c3)ncn2)cc1NS(C)(=O)=O
active: [2] 14.8 µM | [3] 26.4 µM | [6] 18.7 µM | [8] 20.9 µM | [4] 18.7 µM | [7] 4.69 µM
inactive: [1]

N#CC(=C(N)Sc1ccccc1N)C(C#N)=C(N)Sc1ccccc1N
active: [5] 7.43 µM | [2] 16.6 µM | [3] 10.5 µM | [6] 18.7 µM | [8] 20.9 µM | [9] 16.6 µM | [4] 18.7 µM

O=C1C(Cl)=C(NCCN2CCOCC2)C(=O)c2ncccc21
active: [5] 6.62 µM | [2] 7.43 µM | [3] 7.43 µM | [6] 2.96 µM | [10] 4.69 µM | [8] 5.26 µM | [9] 1.48 µM | [4] 3.32 µM | [7] 3.32 µM

C[C@H]1[C@H](NC(=O)C(=NOC(C)(C)C(=O)O)c2csc(N)n2)C(=O)N1S(=O)(=O)O
not listed: [1] | [7] | [10]
inactive: all other assays above

CCc1ccc(C=C2SC(=S)NC2=O)cc1
inactive: [5] | [2] | [3] | [10]

CC[C@@]1(O)C[C@H](O[C@H]2C[C@H](N(C)C)[C@H](O[C@H]3C[C@H](O)[C@H](O[C@H]4CCC(=O)[C@H](C)O4)[C@H](C)O3)[C@H](C)O2)c2c(cc3c(c2O)C(=O)c2c(O)cccc2C3=O)[C@@H]1C(=O)OC
active: [5] 0.332 µM | [2] 0.0662 µM | [3] 0.469 µM | [6] 0.833 µM | [10] 1.05 µM | [8] 5.26 µM | [4] 5.9 µM

CC(=Cc1ccccc1)C=C1SC(=S)N(CC(=O)O)C1=O
not listed: [1] | [9] | [10]
inactive: all other assays above

O=C1c2c(O)cc(O)cc2O[C@H](c2cc(O)c(O)c(O)c2)[C@H]1O
active: [5] 26.4 µM | [3] 1.66 µM | [10] 11.8 µM
inactive: [2] | [8] | [4]

CO[C@H]1C(=O)[C@]2(C)[C@@H](OC)C[C@H]3OC[C@@]3(OC(C)=O)[C@H]2[C@H](OC(=O)c2ccccc2)[C@]2(O)C[C@H](OC(=O)[C@H](O)[C@@H](NC(=O)OC(C)(C)C)c3ccccc3)C(C)=C1C2(C)C
inactive: [5] | [2] | [3] | [10] | [4]

N[C@@]1(C(=O)O)CS(=O)(=O)[C@H]2[C@H](C(=O)O)[C@H]21
active: [2] 9.35 µM
inactive: [5] | [3] | [10] | [9]

CCOC1OC(=O)C[C@H]1NC(=O)[C@@H]1CCCN1C(=O)[C@@H](NC(=O)c1ccc(N)c(Cl)c1)C(C)(C)C (stereo partly specified)
inactive: [5] | [2] | [3] | [7]
active: [6] 18.7 µM | [8] 20.9 µM | [9] 4.69 µM | [4] 29.6 µM
